A selection: hits, their analogues and other compounds. The true share with any hit is near 21%.
Shiga inhibitor – Shiga toxin inhibition; Vero cells, Shiga toxin protein synthesis inhibition reporter; inhibition, % at 38.7 µM; 290,000 tested, 9.2% active; in the data active = inhibition mostly above about 28%, no sharp cut-off; inactive = mostly below about 43%; also: 0% is about no effect
Pf growth 96h – P. falciparum growth inhibition at 96 hour, primary screen for plastid delayed-death inhibitors; P. falciparum luciferase reporter growth, 96 h; Potency, µM (titrated, usually from 28.7 µM), inactives show at the highest dose activity change, negative = inhibition, hits mostly inhibitors; 320,000 tested, 6.9% active; also: potency is read from the fitted curve at half-maximal effect; % is scaled to controls: 0 for no effect and ±100 for the full control effect
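Two-generation exposure (96 h) targets delayed-death phenotype. Reporter parasites carrying integrated firefly luciferase, in red cells at 2% hematocrit and 0.05% parasitemia final, kept at 37 C, 5% CO2; luminescence loss indicates inhibition.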
Cycloheximide cs – counter-screen for Shiga toxin inhibitors: cycloheximide protein synthesis inhibition; cell reporter, cycloheximide protein synthesis inhibition counterscreen; max response, %; 300,000 tested, 12% active; in the data active = max response mostly above about 13%, no sharp cut-off; inactive = mostly below about 14%; also: read at 38.3 µM for the half of the compounds with a filed dose; 0% is about no effect
Pf growth 48h – P. falciparum growth inhibition at 48 hours (one generation); 310,000 tested, 5.9% active; Potency, µM (titrated, usually from 28.7 µM), without a hit: at the top dose activity change, negative = inhibition, most hits filed as inhibitors; AID 504832; P. falciparum luciferase growth in erythrocytes, 48 h; also: potency is read from the fitted curve at half-maximal effect; % is scaled to controls: 0 for no effect and ±100 for the full control effect
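Parasite viability was followed by luminescence of a genomically integrated firefly luciferase. Cultures held 0.1% parasitemia at 2% hematocrit (final), incubated under 5% CO2 at 37 C.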
The depositor's hits bear a star; i = inactive; ? = inconclusive; nt = no result shown; + = active, no number; ! = not confirmed by another sample; [ ] = dose if it differs, or a comment. Unless noted, calls follow the shape of the dose curve; as a rule, active = well fitted inhibition curve with a large enough effect; inconclusive = small, poorly fitted or top-dose-only effect, or another doubt; inactive = no such curve, though single readings can be large or run the other way.

SMILES | Shiga inhibitor | Pf growth 96h | Cycloheximide cs | Pf growth 48h
CC[C@@]1(O)C(=O)OCc2c1cc1n(c2=O)-c2cc3ccccc3nc2C1 | -6 | nt | -12 | nt
COCCCNC(=O)C1CCC(CNS(=O)(=O)c2ccc3c(c2)CC(C)N3C(=O)C2CC2)CC1 (stereo not drawn) | -6 | 13µM* | -2 | -4%
CN1CCC(Nc2ncc3ncnc(Nc4ccc(F)c(Cl)c4)c3n2)CC1 | -6 | 3.4µM* | -2 | 1.7µM*
COC(=O)c1c(NC(=O)CN2CCC3(O)CCCCC3C2c2ccc(OC)cc2OC)sc(C)c1C (stereo not drawn) | -5 | -18% | 7 | 12µM*
CC1CN(c2nc3ccccc3nc2C(C#N)C(=O)NC2CCCCC2)CC(C)O1 (stereo not drawn) | 19 | ? | 19* | -15%
COc1ccc([N+](=O)[O-])c(S(=O)(=O)c2ccccc2)n1 | -3 | ? | 9 | -8%
O=c1c(Cl)c(Cl)cnn1-c1ccccc1 | -19 | ? | -9 | -18%
CCCCNC(=O)CC1N=C2c3ccccc3N=C(SCC(=O)Nc3ccccc3OC)N2C1=O (stereo not drawn) | -7 | 64% | 5 | 10µM*
COCCCNC(=O)Cn1nnc(-c2ccc(NC(=O)c3ccccc3OC)cc2)n1 | 20 | ? | 6 | ?
CCNc1nc(OC)nc(N(OC)S(=O)(=O)c2ccc(C)cc2)n1 | -6 | -2% | -6 | -3%[0.00184 µM]
COc1ccc(-n2c(C)cc(C(=O)C[N+]34CCN(CC3)CC4)c2C)cc1 | 3 | 5.9µM* | -2 | -16%
COc1ccc(CNCCc2c(C)[nH]c3ccc(OC(F)(F)F)cc23)c(OC)c1 | -20 | ? | -5 | 5.2µM*
Cc1ccc(NC(=O)CNC(c2ccccc2)c2ccccc2)c(F)c1 | 2 | ? | -2 | -25%
Cc1ccc(CSc2nnc(-c3cccnc3)n2N)cc1 | -4 | 29% | -3 | -3%
Cc1ccc(C)c(N2N=C(C(=O)NCCN3C(=O)S/C(=C\c4cccnc4)C3=O)CCC2=O)c1 | nt | 12% | nt | -28%
Cc1c(C)c2ccc(OCC(=O)NCCCn3ccnc3)cc2oc1=O | 23 | 1% | -6 | 21%
O=C1CCCN1CC1CCN(Cc2nc(CC3CC3)no2)CC1 | 48* | ? | 11 | ?
O=C(O)c1cc(-c2ccc(Cl)c(Cl)c2)n(-c2ccc(F)cc2)n1 | 7 | 20% | -5 | nt
COc1ccc(C2CC(O)(c3ccccc3)Oc3cc(OC)cc(OC)c32)cc1 (stereo not drawn) | 25 | ? | 22*! | ?
COc1cc(NC(=S)N2CCN(C)CC2)cc(OC)c1 | nt | -25% | 2 | -11%
COc1ccc([C@]23Cc4cc(OC)c(OC)cc4C(O2)c2c(c4ccccc4oc2=O)O3)cc1 | i | ? | -3 | 31%[5.75 µM]
CCN(CC)C(=O)c1cccc2nc3ccccc3nc12 | 4 | 14% | -2 | 5%
O=C(NCCO)Nc1ccc(Cl)cc1 | -7 | 8% | 7 | 11%
Cc1ccc(OCC(=O)Nc2ccc(F)cc2)c([N+](=O)[O-])n1 | + | 315% | 56* | 348%
O=C(NC1CC1)C1C2C3C4CC5C3C5C4C12 (stereo not drawn) | -6 | 7% | 7 | 5.9µM*
SMILES | Shiga inhibitor | Pf growth 96h | Cycloheximide cs | Pf growth 48h
Cc1ccc(OCCSCc2nc3ccccc3[nH]2)cc1 | -6 | ? | -3 | ?
CSc1ccc(/C=C2\CCn3c2nc2cc(C(=O)O)ccc2c3=O)cc1 | -10 | -12% | 1 | -35%
Cc1nc(C)c(C(=O)OCC(=O)NCCc2ccc(F)cc2)s1 | nt | -3% | nt | -10%
C=CCOC(=O)C1=C(C)NC(=O)NC1c1cn(-c2ccccc2)nc1-c1cccs1 (stereo not drawn) | -4 | ? | -1 | 15µM*
COc1cccc(NC(=O)CSc2nnc3ccc(-c4ccccn4)nn23)c1 | nt | 42% | nt | 12%
CCCCNC(=S)NNC(=O)c1c(C)nc2ccccn12 | -6 | 10% | 6 | 25%
Cc1nc(N2CCN(Cc3nc4ccccc4[nH]3)CC2)c2oc3ccccc3c2n1 | 29 | 5.9µM* | 7 | ?
CCc1cc2c(=O)c(-c3nc4ccccc4[nH]3)coc2c(CN2CCCCC2)c1O | 35 | 6% | 27* | -16%
Nc1c(C(=O)NCCN2CCOCC2)c2nc3ccccc3nc2n1Cc1ccco1 | -2 | ? | -3 | 9.3µM*
COc1cccc(NCc2cc(=O)oc3cc(-c4ccccc4)c(O)cc23)c1 | 62* | ? | 27* | ?
COc1ccc(C)cc1NC(=O)CNC(c1ccccc1)c1ccccc1 | 5 | ? | 7 | 7.4µM*
CS(=O)(=O)c1ccccc1C(=O)Nc1ccc(-c2nc3ccccc3[nH]2)cc1 | 42* | 85% | 19* | 85%
FC(F)(F)c1ccccc1Nc1nccs1 | -21 | 0% | -5 | 1%
O=C(NNC(=O)c1ccccc1F)c1ccc2nc[nH]c2c1 | 68 | 79% | 22* | 52%
Cc1ccc(NC(=O)C2CCN(c3ncnc4sc(C)c(C)c34)CC2)cc1S(=O)(=O)N(C)C | nt | 4.7µM* | nt | 4.1µM*

Source: PubChem BioAssay (National Center for Advancing Translational Sciences (NCATS))
